# Source: PubChem BioAssay (Paczesny and Yang Labs, IUPUI and University of Michigan)
# Many of the other results were omitted from the sample, so hits are more common in it than they were.
# ST2 inh: inhibitors of human ST2 (IL1RL1) binding to IL-33. AlphaLISA ST2-Fc/biotin-IL-33 interaction, 1 h. inhibition, % for hits at 17 µM. 2.3% of 78,000 active. AID 1259354; in the data active = inhibition above about 30%
# Target sequence (Q01638 whole entry, looked up): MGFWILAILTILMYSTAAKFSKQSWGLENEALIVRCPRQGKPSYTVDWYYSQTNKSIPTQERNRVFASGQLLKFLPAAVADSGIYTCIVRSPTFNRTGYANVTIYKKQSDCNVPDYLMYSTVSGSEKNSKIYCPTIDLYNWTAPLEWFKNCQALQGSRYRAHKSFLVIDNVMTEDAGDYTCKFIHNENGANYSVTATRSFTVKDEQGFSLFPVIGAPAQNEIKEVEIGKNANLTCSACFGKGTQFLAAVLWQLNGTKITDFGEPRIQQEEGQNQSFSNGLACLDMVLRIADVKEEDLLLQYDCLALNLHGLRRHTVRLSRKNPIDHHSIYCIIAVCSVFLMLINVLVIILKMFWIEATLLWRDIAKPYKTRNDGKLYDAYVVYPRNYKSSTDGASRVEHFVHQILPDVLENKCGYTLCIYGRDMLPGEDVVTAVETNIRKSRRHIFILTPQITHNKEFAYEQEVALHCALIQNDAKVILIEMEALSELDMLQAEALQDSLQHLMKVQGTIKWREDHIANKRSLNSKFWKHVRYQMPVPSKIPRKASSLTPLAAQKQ
# * marks the source's active call; other numbers are inactive results; i = inactive.
SMILES,ST2 inh
Cn1c(SCC(=O)c2ccc(Br)cc2)nnc1-c1cccc(N)c1,i
CCc1ccc(OCC(=O)NCc2cccnc2)cc1,i
Cc1ccccc1C(=O)N1CCN(c2ccc([N+](=O)[O-])c(NC(C)c3ccccc3)c2)CC1 (stereo not drawn),38%*
COc1cc([N+](=O)[O-])cc(CN2CCN(c3cc(C)ccc3C)CC2)c1O,41%*
N#Cc1ccccc1N=Cc1cc2c(cc1[N+](=O)[O-])OCO2,i
Cc1oc(-c2nc3ccccc3n2C)cc1S(=O)(=O)O,i
COc1ccc(/C=C(\C#N)c2ccc([N+](=O)[O-])cc2)c(OC)c1,48%*
COc1ccc(CN2C[C@H](O)C[C@H]2c2nc(-c3ccc(OC(F)(F)F)cc3)no2)cc1,31%*
CSCC(=O)N1CCC2(CCCN(CC3CCCCC3)C2)C1 (stereo not drawn),i
Cc1nc2ccccc2c(C(=O)O)c1C(=O)O,i
CCN(CC)C(=O)Cn1cc(/C=C2\C(=O)NC(=O)N(CC)C2=O)c2ccccc21,i
COCCNC(=O)c1cc2c(=O)n3ccccc3nc2n1C,i
Cc1cc(Nc2ccccc2)nc(Nc2ccc(NC(=O)c3ccccc3)cc2)n1,32%*
CC(C)CCNC(=O)c1cc(=O)[nH]c2ccc(S(=O)(=O)N3CCCCC3)cc12,i
Cc1ccc(C(=O)Nc2ncc(S(=O)(=O)c3ccc([N+](=O)[O-])cc3)s2)cc1C,i
Cc1cccc(-c2nc(S(=O)(=O)c3ccccc3)c(N3CCOCC3)o2)c1,i
N#CC(C#N)=C1C(Cl)=C(N2CCCCC2)c2ccccc21,82%*
Cc1c(F)cccc1NC(=O)c1ccc(Cl)cc1,i
CC(=O)Nc1nnc(-c2ccccc2SCc2ccccc2)s1,i
O=C1OC(c2ccc3c(c2)OCO3)=N/C1=C\c1ccccc1Br,i
CN1C[C@@H](NC(=O)c2cccnc2)C[C@H]1c1nc(-c2ccc(Cl)cc2)no1,i
O=S(=O)(Nc1c(F)c(F)cc(F)c1F)c1ccc(Cl)cc1,i
CCOc1ccc(NC2=CC(=NS(=O)(=O)c3ccccc3)c3ccccc3C2=O)cc1,77%*
CCOC(=O)c1sc(-c2ccccc2)cc1NC(=O)c1cc2ccccc2oc1=O,i
Clc1ccc(NCn2nnc3ccccc32)nc1,i
SMILES,ST2 inh
CC(C)CN1C(=O)N(CCc2ccccc2)C2(CCN(Cc3cc(F)ccc3F)CC2)C1=O,i
COc1ccc(-c2noc([C@@H]3C[C@@H](O)CN3Cc3ccc(OC)c(OC)c3OC)n2)cc1,i
CCCOc1ccc(-c2nc3s/c(=C\c4ccc(OC)c(OC)c4)c(=O)n3n2)cc1,i
CC(=O)c1ccc(NC(=O)c2ccc(-c3ccccc3)cc2)cc1,30%*
CCN(CCn1c(=O)oc2ccccc21)CC1CCOCC1,i
Cc1ccc(Nc2cc(C)nc(Nc3ccc(NC(=O)Cc4ccccc4)cc3)n2)cc1,i
Cc1ccc(S(=O)(=O)Cc2noc([C@@H]3C[C@@H](O)CN3Cc3ccccc3[N+](=O)[O-])n2)cc1,31%*
CCc1cccc(C)c1NC(=O)c1ccc(C)c(Cl)c1,i
COc1ccc(C2=Nn3c(nnc3-c3ccccc3)SC2)cc1,i
Cc1ccc(CN2C(=O)CCC2C(=O)NCCN2CCCC2)cc1 (stereo not drawn),i
CCNC(=O)O[C@@H]1CO[C@H]2[C@@H]1OC[C@@H]2NC(=O)Nc1cccc(C(F)(F)F)c1,i
O=C(NC1CCCC1)C1CCC(=O)N1Cc1ccc(F)cc1 (stereo not drawn),i
COc1ccc2c(c1)CCC1C2CC[C@@]2(C)C1CC[C@@H]2NCCCCCCN1C(=O)C=CC1=O (stereo partly drawn),46%*
CCOc1ccc(-n2c(SCc3ccccc3)nc3c(c2=O)SCC3)cc1,i
O=C(Nc1ccc(F)cc1)c1cc2cc(Cl)cc(Cl)c2oc1=O,i
O=C(O)CNc1cccc(C(=O)NCCc2ccncc2)c1,i
O=C(NC(=O)c1ccccc1)Oc1ccc([N+](=O)[O-])cc1,i
CC(=O)Sc1nc(O)c(C=C2C=c3ccc(C)cc3=NC2=O)[nH]1,31%*
O=C(CCCCCN1C(=O)c2ccccc2C1=O)Nc1ccc(Cl)cc1,i
CC(C(=O)N1CCCC1)N1CC(c2cccnc2)C1 (stereo not drawn),i
Cc1cc(C)n(-c2cc(N3CCN(C(=O)c4ccco4)CC3)ccc2[N+](=O)[O-])n1,i
c1cnc(CCNc2ccc(-c3nc(C4CC4)no3)cn2)cn1,i
CCCCOC(=O)Nc1ccccc1F,i
COc1cccc(NC(=O)C(=O)NCc2ccc(C)cc2)c1,i
CCC1CCCCN1CCCNC(=O)c1cc2cc3ccc(OC)cc3nc2o1 (stereo not drawn),i
SMILES,ST2 inh
O=C(C1CC1)N1CCc2cc(S(=O)(=O)Nc3cccc(Cl)c3)ccc21,i
COC(=O)C1=C(C)Nc2nc(SC)[nH]c(=O)c2C1c1ccc(F)cc1 (stereo not drawn),i
C=CCn1c(SCC(=O)Nc2sc3c(c2C(=O)OCC)CCC3)nc2ccccc2c1=O,i
O=C(Nc1c2c(nn1-c1cccc(Cl)c1)CS(=O)C2)c1ccc(F)cc1 (stereo not drawn),i
Cc1ccc(-c2nc(-c3ccncc3)no2)cc1C,i
CC1=C(C(=O)Nc2ccccn2)C(c2ccc([N+](=O)[O-])cc2)C2=C(CC(C)(C)CC2=O)N1 (stereo not drawn),i
Cc1ccc(NC(=O)c2cccc(F)c2)cc1[N+](=O)[O-],i
Cc1nn(S(=O)(=O)c2ccccc2[N+](=O)[O-])c(C)c1Sc1ccc([N+](=O)[O-])cc1,43%*
CCc1ccc(CN(C)C2CCN(C)CC2)cc1,i
CCCCN(C)Cc1cccc(O)c1,i
CC1(C)Cc2c(C#N)c(N3CCCC3)nc(-c3ccccc3)c2CO1,i
COC(=O)[C@@H]1Cc2ncn(C(C)C)c2CN1S(=O)(=O)c1ccc(OC)cc1,i
O=C1c2ccc([N+](=O)[O-])cc2C(=O)N1CN1CCCCC1,i
CC(Nc1cc(N2CCN(S(=O)(=O)N(C)C)CC2)ccc1[N+](=O)[O-])c1ccccc1 (stereo not drawn),30%*
O=C(NCc1ccc2c(c1)OCCCO2)C1CCCN(Cc2ccco2)C1 (stereo not drawn),i
O=C(NCc1ccco1)c1ccc2c(c1)N(Cc1c(F)cccc1Cl)C(=O)CS2,i
NC(=O)c1ccc(N2CCN(Cc3cccc(-n4cccn4)c3)CC2)nc1,i
COc1ccc(N2CCSC2C(=O)c2ccccc2)cc1 (stereo not drawn),32%*
COCCOc1cc(C)c2c(c1C)C[C@H]([C@H](C)C(=O)NC(C)(C)C)CC2,i
COc1cc2c(cc1OC)C(C(=O)NCCN(C)C)C(c1ccccc1F)N(C)C2=O (stereo not drawn),32%*
COc1cc(/C=C/CO)ccc1O[C@@H]1O[C@H](CO)[C@@H](O)[C@H](O)[C@H]1O,i
c1ccc(CN2CCN(C3CCCCCC3)CC2)cc1,i
Cc1ccn2c(NC3CCCC3)c(-c3ccccn3)nc2c1,38%*
COc1ccc(CNS(=O)(=O)c2c(C)n[nH]c2C)cc1,i
O=C(NCCCN1CCCC1)c1cc2cc3ccc(Cl)cc3nc2o1,i
SMILES,ST2 inh
CCOC(=O)c1c(NC(=O)C(C)Oc2ccc(Cl)c(C)c2)sc(C(C)=O)c1C (stereo not drawn),i
O=C(CN1CCCCCC1)N1CCCc2c1c(=O)oc1ccc(OCc3ccccc3)cc21,30%*
Cc1ccc2[nH]c(CCCNC(=O)c3c(Cl)cnn3C)nc2c1C,i
CC(=O)OCCn1nc(-c2ccccc2)c2ccccc2c1=O,i
CCOc1ccc2c(=O)c(-c3ccccc3OC)coc2c1,i
Cc1nc2c(c(NCCc3nccc(-c4ccccc4)n3)n1)CCNC2,i
O=C(C1CC1)N1CCc2cc(S(=O)(=O)NCc3ccc(F)cc3)ccc21,i
